SENP8 block-1 = SENP8 protease inhibition; purified SENP8, Z-RLRGG-aminoluciferin cleavage, luminescence; inhibition, % at 10 µM; 330,000 tested, 1.2% active; AID 2540; in the data active means inhibition above about 50%
Target sequence (Q96LD8 whole entry, looked up): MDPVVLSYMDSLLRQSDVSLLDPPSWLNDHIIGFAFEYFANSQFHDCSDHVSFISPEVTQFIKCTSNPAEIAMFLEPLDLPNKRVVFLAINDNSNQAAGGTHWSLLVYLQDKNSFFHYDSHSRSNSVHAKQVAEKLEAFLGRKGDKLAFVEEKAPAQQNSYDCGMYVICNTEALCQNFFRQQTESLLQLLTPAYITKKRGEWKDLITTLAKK
SENP7 block = inhibitors of human SENP7 protease; recombinant SENP7, Z-RLRGG-aminoluciferin luminescence, 40 min; Q9BQF6; inhibition, % at 5 µM; 330,000 tested, 1.5% active; AID 434973;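 active means inhibition above about 50% at the single test dose, limit read from the data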;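 further: plate controls were DMSO with enzyme for no effect and no enzyme buffer wells for full effect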
C8 TRAIL sens = sensitizes caspase-8 expressing cells to TRAIL | 360,000 tested, 1% active | AID 624354 | NB7+C8 cells + TRAIL, ATPlite viability luminescence | inhibition (viability loss, TRAIL sensitization), % at 10 µM;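 active means compounds causing at least 50% loss of cell viability in the single-dose screen, relative to plate controls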
PPC-1+TRAIL kill = PPC-1 cancer cell killing with TRAIL present | PPC-1 cells + TRAIL, ATPLite viability luminescence | cell killing (% activity), % at 4 µM or 5 µM | 220,000 tested, 0.41% active | AID 1443;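 active means cell killing above 50% in the first pass at 4 µM, then a duplicate retest at 5 µM averaging 50% or more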;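 further: plate controls were cells with TRAIL plus DMSO for no effect and medium-only wells lacking cells for full effect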
SENP8 block-2 = SENP8 (human) protease inhibition; inhibition, % at 20 µM; AID 602440; Q96LD8; 360,000 tested, 0.64% active; recombinant SENP8, Nedd8 substrate fluorescence; in the data active means inhibition mostly above about 40%, no sharp cut-off; inactive means mostly below about 27%
SENP6 inh = inhibitors of human SENP6 protease; Q9GZR1; Recombinant SENP6 catalytic domain, aminoluciferin luminescence; inhibition, % at 10 µM; 330,000 tested, 1.8% active; AID 2599;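 active means inhibition above about 50% at the single tested dose, limit read from the data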;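 further: plate controls were DMSO wells with enzyme for no effect and DMSO wells lacking enzyme for full effect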
* = called active by the depositor. Only some compounds are listed: those with a hit (about 3% of all), similar ones and a draw of the others.

For O=C(Nc1ccc2c(c1)OCCO2)c1c(Cl)cccc1Cl the results were C8 TRAIL sens -11 and SENP8 block-2 17.
For CN(C)c1ccc(S(=O)(=O)NCC(=O)N2CCN(c3ccccc3)CC2)cc1[N+](=O)[O-] the results were SENP8 block-1 -4, SENP7 block 2, C8 TRAIL sens 9, SENP8 block-2 12 and SENP6 inh -11.
`Cc1cc(/N=C/N(C)C)on1` gave SENP8 block-1 6, SENP7 block 7, C8 TRAIL sens -15, PPC-1+TRAIL kill 18, SENP8 block-2 12 and SENP6 inh -2.
For COC1=C(C)C(=O)C2=C(C1=O)C1C3CC4=C(C(=O)C(OC)=C(C)C4=O)C(CNC(=O)C(C)=O)N3C(C#N)C(C2)N1C (stereo not given) the results were C8 TRAIL sens 86* and SENP8 block-2 55*.
`CNC(=O)/C(C#N)=C/c1ccc(-c2nc3ccccc3s2)o1` gave SENP8 block-1 -2, SENP7 block 64*, C8 TRAIL sens 3, PPC-1+TRAIL kill 9, SENP8 block-2 -422 and SENP6 inh -3.
Screening CC(=O)N(C)c1ccc(C=C2C=Cc3ccccc32)cc1 returned C8 TRAIL sens 47 and SENP8 block-2 25.
Screening CCN(C(=S)Nc1cc(S(=O)(=O)N2CCOCC2)ccc1Cl)c1cccc2ccccc12 returned SENP8 block-1 58*, SENP7 block 39, C8 TRAIL sens -8, PPC-1+TRAIL kill 41, SENP8 block-2 -388 and SENP6 inh 77*.
Screening CN(C)/N=C/C=C1\CC/C(=C\c2ccc(F)c(F)c2)C1=O returned SENP8 block-1 -5, SENP7 block -9, C8 TRAIL sens 6, SENP8 block-2 52* and SENP6 inh 5.
`C=C1CC2(CC(c3ccccc3)OC(c3ccccc3)C2)OC1=O` (stereo not given) gave C8 TRAIL sens 64* and SENP8 block-2 -4.
`Cc1ccc(Nc2nnc(SCC3CCCCO3)s2)cc1` (stereo not given) gave SENP8 block-1 -15, SENP7 block -13, C8 TRAIL sens 9, PPC-1+TRAIL kill 14, SENP8 block-2 6 and SENP6 inh -10.
Screening COC(=O)c1c(C)[nH]c(C(=O)OCc2csc(CC(=O)Nc3ccccc3C)n2)c1C returned SENP8 block-1 -10, SENP7 block -4, C8 TRAIL sens -8, SENP8 block-2 -4 and SENP6 inh -23.
For O=C1CCC(=O)N1c1ccc(-c2nc3sc4c(c3c(=O)o2)CCC4)cc1 the results were SENP8 block-1 -20, SENP7 block -15, C8 TRAIL sens -5, PPC-1+TRAIL kill 8, SENP8 block-2 -22 and SENP6 inh -45.
Cc1ccc(C(=O)N/N=C\c2ccc([N+](=O)[O-])s2)cn1 was read as SENP8 block-1 31, SENP7 block 11, C8 TRAIL sens 33, PPC-1+TRAIL kill 5, SENP8 block-2 32 and SENP6 inh 39.
Screening CCN(CC)c1ccc(C(=C2C=CC(=[N+](CC)CC)C=C2)c2ccccc2)cc1 returned C8 TRAIL sens 89* and SENP8 block-2 2.
Screening CCc1ccccc1NC(=O)Nc1ccc2c(c1)OCO2 returned SENP8 block-1 37, SENP7 block 82*, C8 TRAIL sens 3, PPC-1+TRAIL kill 6, SENP8 block-2 8 and SENP6 inh -12.
`O=C(COc1ccc(Cl)cc1)N1CCN(S(=O)(=O)c2cc(F)ccc2F)CC1` gave C8 TRAIL sens -8 and SENP8 block-2 4.
For CCOc1ccc2noc3c2c1C(=O)c1ccccc1-3 the results were SENP8 block-1 43, SENP7 block 24, C8 TRAIL sens -1, PPC-1+TRAIL kill 31, SENP8 block-2 70* and SENP6 inh 79*.
`CC(C)C(=O)N1CCN(c2ccc(NC(=O)c3ccc([N+](=O)[O-])o3)cc2Cl)CC1` gave C8 TRAIL sens 67*, PPC-1+TRAIL kill 37 and SENP8 block-2 32.

Bioassay records as filed in PubChem.
